Results reported in the supplement of paper PMC6555819.

Columns and labels:
Assay in all cases: PBM binding z-score (relative to random genomic background probes); higher = stronger binding; sequences stand for … in GC…GCGATTGACAGCGTAGAATGAAGG
[1] = system: FXR:RXRa (NR concentration 270 nM, RXRa partner concentration 90 nM)
Method in brief: (§1)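 Binding buffer was PBS pH 7.4 with 2% milk, 0.02% Triton X-100, 1 mM DTT, 0.2 mg/mL BSA and 0.4 mg/ml salmon testes DNA. In it, ligand-free nuclear receptor dimers were incubated 1 h on custom Agilent 4×180K protein-binding microarrays carrying double-stranded probes. Antibodies against each partner (one per run) detected binding, and z-scores were calculated against random background probes after regression normalization of scanned fluorescence.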

[2] = system: LXRa:RXRa (NR concentration 270 nM, RXRa partner concentration 90 nM)
Method in brief: as §1

[3] = system: LXRa homodimer (NR concentration 270 nM)
Method in brief: as §1

[4] = system: LXRb:RXRa (NR concentration 270 nM, RXRa partner concentration 90 nM)
Method in brief: as §1

[5] = system: LXRb homodimer (NR concentration 270 nM)
Method in brief: as §1

[6] = system: PPARa:RXRa (NR concentration 270 nM, RXRa partner concentration 90 nM)
Method in brief: as §1

[7] = system: PPARg:RXRa (NR concentration 180 nM, RXRa partner concentration 90 nM)
Method in brief: as §1

[8] = system: PPARg:RXRa 270nM:90nM, anti-RXR (NR concentration 270 nM, RXRa partner concentration 90 nM)
Method in brief: as §1

[9] = system: PPARg:RXRa 30nM:10nM, anti-RXR (NR concentration 30 nM, RXRa partner concentration 10 nM)
Method in brief: as §1

[10] = system: PPARg:RXRa 90nM:30nM, anti-RXR (NR concentration 90 nM, RXRa partner concentration 30 nM)
Method in brief: as §1

[11] = system: PPARg:RXRa DBDmut IVT, anti-RXR (DBD mutation: RXRa K156A/R161A, NR concentration 270 nM, RXRa partner concentration 90 nM)
Method in brief: as §1

[12] = system: PPARg:RXRa IVT, anti-PPARg (NR concentration 270 nM, RXRa partner concentration 90 nM)
Method in brief: as §1

[13] = system: PPARg DBDmut:RXRa IVT, anti-PPARg (DBD mutation: PPARg1 K132A/R137A, NR concentration 270 nM, RXRa partner concentration 90 nM)
Method in brief: as §1

[14] = system: PPARg DBDmut IVT, anti-PPARg (DBD mutation: PPARg1 K132A/R137A, NR concentration 270 nM)
Method in brief: as §1

[15] = system: PPARg homodimer (NR concentration 180 nM)
Method in brief: as §1

[16] = system: PXR:RXRa (NR concentration 270 nM, RXRa partner concentration 90 nM)
Method in brief: as §1

[17] = system: PXR homodimer (NR concentration 270 nM)
Method in brief: as §1

[18] = system: RARa:RXR (NR concentration 270 nM, RXRa partner concentration 90 nM)
Method in brief: as §1

[19] = system: RARa homodimer (NR concentration 270 nM)
Method in brief: as §1

[20] = system: RARb:RXRa (NR concentration 270 nM, RXRa partner concentration 90 nM)
Method in brief: as §1

Sequence	PBM binding z-score [1]	PBM binding z-score [2]	PBM binding z-score [3]	PBM binding z-score [4]	PBM binding z-score [5]	PBM binding z-score [6]	PBM binding z-score [7]	PBM binding z-score [8]	PBM binding z-score [9]	PBM binding z-score [10]	PBM binding z-score [11]	PBM binding z-score [12]	PBM binding z-score [13]	PBM binding z-score [14]	PBM binding z-score [15]	PBM binding z-score [16]	PBM binding z-score [17]	PBM binding z-score [18]	PBM binding z-score [19]	PBM binding z-score [20]
GCTGCTAGGTCAACTGATGTTCAGCTAAAGCTCG	4.01	2.78	0.062	1.95	0.048	3.71	2.89	3.07	0.613	1.86	4.93	4.11	-0.364	-1.06	1.1	1.64	-0.723	2.27	-0.512	4.32
CGTCCAAGGTCAATGCTCGGTCAGTGAAAGCATT	5.98	5.55	2.7	4.04	0.788	5	3.34	3.99	1.61	2.79	3.28	3.36	-0.42	-0.828	2.78	3.93	0.774	5.12	0.202	5.11
CTAGACAGGTGAGAAGGTAACTCAGCCTCGATTA	-0.0745	-0.0361	-0.246	-0.171	-0.733	0.677	0.508	0.818	0.0715	0.577	0.878	0.891	0.184	-0.714	0.258	-0.111	0.0997	-0.121	-0.138	0.44
AGAACGAGGGCACTGAGTTGATAGCACGGGTGGC	0.0718	-0.082	-0.301	-0.236	-0.887	1.52	1.5	1.04	0.0133	0.347	3.56	2.9	0.453	0.196	0.00559	1.21	4.15	0.453	-0.261	2.09
CGAACTAGGTCAGAACAGAACAGTGAAGGATGAT	0.766	0.278	-0.166	0.401	-0.644	2.7	5.43	4.46	1.89	3.74	7.54	7.16	1.34	0.4	0.811	-0.0344	0.00344	0.194	-0.0462	2.8
TCTTGTGGATCAAGCAGGTTAAGAAAGCCTGAGT	0.364	0.407	-0.212	0.444	-0.493	0.766	-0.54	1.07	2.27	1.58	1.46	0.177	-0.713	0.262	-0.187	0.422	0.248	0.506	-0.587	0.161
ATCGAAAGGCCGACGAGGTGAGTATACACCGTTT	0.135	-0.127	-0.565	-0.439	-0.414	-0.0782	0.686	-0.414	-0.0742	-0.119	-0.57	0.479	0.035	0.014	-0.108	-0.0744	-0.0811	0.0866	-0.372	1.33
CGTCCAAGGTCCGAGAGGTCAGTGAATGCCGAGT	2.4	1.89	1.06	1.86	-0.631	2.26	-0.135	0.688	-0.759	-0.083	-0.0478	0.0193	-1.25	-0.955	2.31	3.19	1.56	2.87	0.494	3.23
CGTCCAAGGTCACTGCTAGGTCAGTGAAAGCATT	6.69	5.11	1.49	4.28	0.283	5.14	4.7	5.1	1.92	3.94	3.59	4.59	-0.128	0.266	3.91	4.72	1.09	5.65	0.316	5.42
AATACAGAGTCACTAGGCCAGAGTAGGTACGAAT	-0.115	-0.0616	-0.358	-0.555	-0.252	0.626	1.31	0.617	0.184	0.718	0.648	1.74	1.31	0.135	0.238	-0.343	-0.0346	-0.415	0.249	0.141
CCGAGTAGTTTATGGGGCATTCAGGCAACGGTGA	0.0687	-0.0173	-0.197	0.53	-0.0668	0.806	0.147	0.448	-0.234	0.108	1.6	1.4	-0.427	-0.259	0.266	-0.181	-0.00127	-0.101	-0.193	0.282
TTATATAGGTAAAAGGTGAAAGTCGGTGTGGTAA	2.14	1.87	0.372	2.02	-0.0123	6.3	10.6	9.28	9.36	10.3	7.08	6.76	2.28	1.42	2.84	1.91	0.453	3.15	1.5	1.86
TAGCCTAGGTCATTCAGGTGCCAGTATAGAAAGC	4.93	3.74	0.777	2.77	0.913	3.55	1.87	2.27	0.493	1.54	1.57	2.83	0.483	-0.0925	1.13	2.17	0.327	2.34	-0.175	3.6
CCTCGGAGGACAACAGCAGGTCAGAGCTGCCAGA	0.202	0.89	0.459	0.176	-0.75	0.561	0.1	-0.313	-0.784	-0.736	0.0913	-0.0313	-0.897	-1.32	0.749	0.458	-0.253	0.722	0.0209	2.04
AGAATGAGGTTACGAAAGATCAGGGAAACGCTTG	2.59	4.99	-0.188	2.46	-0.578	3.68	2.95	2.84	1.04	2.02	4.25	3.64	0.808	0.386	0.0598	1.44	-0.57	2.32	-0.313	2.21
ACTTACGGGTCAACGAGGTTATAGCGCGCGTATA	6.93	5.04	0.711	4.5	0.647	5.73	5.68	5.59	2.17	4.49	3.58	4.21	0.78	1.28	2.15	5.22	3.53	5.29	0.581	4.29
GCTTGTAGATCAAGGTTAATAAAGACTAAGCTAA	-0.0696	2.14	-0.45	0.661	-0.608	1	1.29	2.36	0.581	1.78	1.14	0.996	-0.734	0.456	-0.133	0.16	0.327	0.282	0.0284	0.519
TCGAGCAGGTTACCAATGGGGCATTCAGCTTTCT	0.00101	1.37	-0.694	0.999	-1	0.887	-0.242	0.245	0.211	0.322	0.467	0.239	-1.51	-1.13	-0.591	0.0251	-0.765	0.475	-1.05	1.07
AGAACGAGGGCACGCTGAGTTTATAGCAGAGTAG	0.87	1.08	-0.437	0.283	-1.07	2.21	2.19	1.98	0.505	1.43	4.28	3.85	1.13	0.317	0.761	3.96	2.87	1.28	-0.418	2.63
